Reference: PubChem BioAssay (Tox21)
Results filed as inconclusive are left out. Calls of active or inactive are those of the source. Unless noted, calls come from the whole dose curve.

Columns and labels:
[1] = target: Gonadotropin-releasing hormone receptor (Homo sapiens) (UniProt P30968); experiment: Human gonadotropin-releasing hormone receptor (GnRHR) small molecule agonists, calcium flux assay in GnRHR-HEK293 cells (AID 1920063); note: nearly all actives have a fitted effect of over 35% in size
Gonadotropin-releasing hormone receptor (Homo sapiens), sequence (P30968 whole entry, looked up): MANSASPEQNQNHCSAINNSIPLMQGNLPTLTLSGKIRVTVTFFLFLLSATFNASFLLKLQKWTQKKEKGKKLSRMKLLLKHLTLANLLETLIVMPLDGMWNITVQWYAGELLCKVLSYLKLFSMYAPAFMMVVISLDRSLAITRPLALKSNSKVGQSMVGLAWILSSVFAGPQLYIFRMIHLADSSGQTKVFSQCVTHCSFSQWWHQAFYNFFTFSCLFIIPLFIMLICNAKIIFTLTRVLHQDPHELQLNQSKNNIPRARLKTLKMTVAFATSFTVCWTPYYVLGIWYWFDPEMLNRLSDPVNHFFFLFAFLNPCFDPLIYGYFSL
Summary of the method: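 HEK293 cells stably expressing human GnRHR were dye-loaded for 1 h at 37 C. Compound was added in agonist mode and fluorescence (Ex/Em 480/540) recorded kinetically for 3 min. Fifteen concentrations, triplicates.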

[2] = target: KiSS-1 receptor (Homo sapiens) (UniProt Q969F8); experiment: Human kisspeptin (KISS1R) small molecule agonists, calcium flux assay in KISS1R-HEK293 cells (AID 1920064; active = well fitted curve in the direction sought with a large enough effect in the repeat runs; an effect the other way counts as inactive or inconclusive)
KiSS-1 receptor (Homo sapiens), sequence (Q969F8 whole entry, looked up): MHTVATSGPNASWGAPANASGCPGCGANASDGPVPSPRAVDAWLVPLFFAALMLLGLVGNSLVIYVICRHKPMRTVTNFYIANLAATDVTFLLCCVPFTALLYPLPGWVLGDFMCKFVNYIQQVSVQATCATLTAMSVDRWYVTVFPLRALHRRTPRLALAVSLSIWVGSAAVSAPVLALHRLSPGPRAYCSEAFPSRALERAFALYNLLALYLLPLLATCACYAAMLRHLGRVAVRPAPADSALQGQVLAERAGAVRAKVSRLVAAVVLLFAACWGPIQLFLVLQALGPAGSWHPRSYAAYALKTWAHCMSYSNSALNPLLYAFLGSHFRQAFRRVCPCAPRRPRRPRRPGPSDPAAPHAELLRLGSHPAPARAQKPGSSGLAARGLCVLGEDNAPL
Summary of the method: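 HEK293 cells stably expressing human KISS1R were loaded with calcium dye for 1 h at 37 C, then given compound; fluorescence (Ex/Em 480/540) was read kinetically for 3 min. Fifteen concentrations, triplicate.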

[3] = G protein-coupled receptor (GPCR) small molecule agonists, calcium flux assay: HEK293 wild type cell line counter screen (AID 1920065)
Summary of the method: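 Wild-type HEK293 cells plated 18 h, loaded with calcium dye 1 h at 37 C, then compounds added in agonist mode (ATP as positive control). Kinetic fluorescence Ex/Em 480/540 recorded 3 min at 1 sec intervals; 15 concentrations, triplicate.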

[4] = p53 small molecule agonists, cell-based qHTS assay with human liver microsomes (AID 1963577);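 note: p53 response element beta-lactamase reporter cells with liver microsomes plus NADPH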
Summary of the method: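 16 h, 37 C exposure of p53RE-bla cells to compounds with human liver microsomes and NADPH (0.5 mg/mL final each); detection via LiveBLAzer mixture, 2 h dark at room temperature.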

[5] = p53 small molecule agonists, cell-based qHTS assay with rat liver microsomes (AID 1963578)
Summary of the method: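 With rat liver microsomes and NADPH present (0.5 mg/mL final each), p53RE-bla cells are treated with compound for 16 h at 37 C. LiveBLAzer detection mixture is then applied for 2 h at room temperature in the dark.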

[6] = p53 small molecule agonists, cell-based qHTS assay with human liver microsomes: qHTS cell viability counter screen (AID 1963579); note: nearly all actives have a fitted effect of over 45% in size; note: potency is the fitted concentration of half-maximal effect
Summary of the method: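 In this multiplexed counter screen, the reporter plates were subsequently treated with CellTiter-Glo so that cell viability, reflected by luminescence, could be recorded for p53RE-bla cells dosed 16 h with compounds under microsomal activation (HLM and NADPH).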

[7] = p53 small molecule agonists, cell-based qHTS assay with rat liver microsomes: qHTS cell viability counter screen (AID 1963580); note: nearly all actives have a fitted effect of over 45% in size; note: potency is the fitted concentration of half-maximal effect
Summary of the method: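 Intracellular ATP, by CellTiter-Glo luminescence, defines viability. HCT-116 p53RE-bla cells, 4,000 per well, were compound-treated in the presence of rat liver microsomes and NADPH for 16 h at 37 C.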

[8] = p53 small molecule agonists, cell-based qHTS assay: qHTS cell viability counter screen (AID 1963581); note: nearly all actives have a fitted effect of over 45% in size; note: potency is the fitted concentration of half-maximal effect
Summary of the method: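 p53RE-bla HCT-116 cells, compounds added 5 h after plating and incubated 16 h at 37 C. Cytotoxicity measured in the same wells as intracellular ATP by CellTiter-Glo luminescence after 30 min at room temperature.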

[9] = p53 small molecule agonists, cell-based qHTS assay (AID 1963582; active = well fitted activation curve with a large enough effect in the signal ratio in the repeat runs, not every such curve was filed as active; the % refers to the signal ratio)
Summary of the method: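 p53RE-bla reporter cells, compounds added in DMSO after 5 h plating, incubated 16 h at 37 C. Beta-lactamase read via 2 h room-temperature LiveBLAzer B/G FRET substrate, fluorescence intensity.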

[10] = target: 5-hydroxytryptamine receptor 2A (Homo sapiens) (UniProt P28223); experiment: 5-hydroxytryptamine receptor 2A (HTR2A) small molecule agonists, cell-based qHTS assay (AID 1963587); note: nearly all actives have a fitted effect of over 30% in size; note: potency is the fitted concentration of half-maximal effect
5-hydroxytryptamine receptor 2A (Homo sapiens), sequence (P28223 whole entry, looked up): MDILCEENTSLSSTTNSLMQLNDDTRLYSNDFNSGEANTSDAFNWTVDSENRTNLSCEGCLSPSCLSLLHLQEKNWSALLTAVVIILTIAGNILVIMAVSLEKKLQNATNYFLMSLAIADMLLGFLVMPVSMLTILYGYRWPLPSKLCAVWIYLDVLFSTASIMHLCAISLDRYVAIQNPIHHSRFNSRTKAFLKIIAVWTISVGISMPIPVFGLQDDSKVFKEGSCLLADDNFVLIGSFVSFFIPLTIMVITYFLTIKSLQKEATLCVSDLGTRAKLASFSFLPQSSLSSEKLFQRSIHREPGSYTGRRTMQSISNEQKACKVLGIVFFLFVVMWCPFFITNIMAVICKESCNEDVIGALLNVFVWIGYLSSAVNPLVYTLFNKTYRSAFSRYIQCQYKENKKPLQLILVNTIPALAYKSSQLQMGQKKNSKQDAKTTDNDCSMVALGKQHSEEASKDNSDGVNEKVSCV
Summary of the method: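 Kinetic calcium-flux fluorescence (2 min, 1 sec intervals) after compound addition in agonist mode. HTR2A-CHO cells were cultured 18 h, then dye-loaded 1 h at 37 C.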

[11] = target: Muscarinic acetylcholine receptor M1 (Homo sapiens) (UniProt P11229); experiment: Cholinergic receptor muscarinic 1 (CHRM1) small molecule antagonists, cell-based qHTS assay (AID 1963588); note: nearly all actives have a fitted effect of over 40% in size
Muscarinic acetylcholine receptor M1 (Homo sapiens), sequence (P11229 whole entry, looked up): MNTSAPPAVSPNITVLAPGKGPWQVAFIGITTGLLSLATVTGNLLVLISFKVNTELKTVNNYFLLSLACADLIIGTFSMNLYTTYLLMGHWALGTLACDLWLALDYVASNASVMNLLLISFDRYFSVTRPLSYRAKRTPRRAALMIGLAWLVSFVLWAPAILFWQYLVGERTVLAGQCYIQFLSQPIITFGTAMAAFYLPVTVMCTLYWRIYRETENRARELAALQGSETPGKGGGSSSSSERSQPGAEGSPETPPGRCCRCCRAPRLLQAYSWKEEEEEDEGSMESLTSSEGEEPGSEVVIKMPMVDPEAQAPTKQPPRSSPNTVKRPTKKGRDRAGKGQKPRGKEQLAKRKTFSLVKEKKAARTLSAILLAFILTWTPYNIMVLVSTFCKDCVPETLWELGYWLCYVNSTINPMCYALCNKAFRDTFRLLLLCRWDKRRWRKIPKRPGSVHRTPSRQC
Summary of the method: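 CHRM1-CHO calcium-flux assay, antagonist mode. Cells were seeded 18 h, dye-loaded 1 h at 37 C and given compound for 5 min at RT, then acetylcholine was added at 50nM. FDSS fluorescence was read 3 min; 15 concentrations, three runs.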

[12] = target: Muscarinic acetylcholine receptor M1 (Homo sapiens) (UniProt P11229); experiment: Cholinergic receptor muscarinic 1 (CHRM1) small molecule agonists, cell-based qHTS assay (AID 1963589); note: nearly all actives have a fitted effect of over 35% in size
Summary of the method: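 CHO cells stably expressing human CHRM1 were loaded with calcium dye for 1 h at 37 C, then compound was added in agonist mode. Intracellular calcium fluorescence was followed kinetically at 1 s intervals. Fifteen concentrations were tested in three independent runs.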

[13] = cAMP Responsive Elements (CRE) small molecule antagonists, cell-based qHTS assay (AID 1963591; active = well fitted inhibition curve with a large enough effect in the signal ratio in the repeat runs, not every such curve was filed as active; the % refers to the signal ratio)
Summary of the method: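 CRE-bla HEK293T cells plated 18 h, then given compound plus NKH477 at 0.25 uM final for 3 h at 37C. Beta-lactamase reporter read with LiveBLAzer B/G FRET substrate after 2 h at room temperature.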

[14] = target: D(2) dopamine receptor (Homo sapiens) (UniProt P14416); experiment: Dopamine D2 receptor (DRD2) small molecule agonists, cell-based qHTS assay (AID 1963594); note: nearly all actives have a fitted effect of over 35% in size
D(2) dopamine receptor (Homo sapiens), sequence (P14416 whole entry, looked up): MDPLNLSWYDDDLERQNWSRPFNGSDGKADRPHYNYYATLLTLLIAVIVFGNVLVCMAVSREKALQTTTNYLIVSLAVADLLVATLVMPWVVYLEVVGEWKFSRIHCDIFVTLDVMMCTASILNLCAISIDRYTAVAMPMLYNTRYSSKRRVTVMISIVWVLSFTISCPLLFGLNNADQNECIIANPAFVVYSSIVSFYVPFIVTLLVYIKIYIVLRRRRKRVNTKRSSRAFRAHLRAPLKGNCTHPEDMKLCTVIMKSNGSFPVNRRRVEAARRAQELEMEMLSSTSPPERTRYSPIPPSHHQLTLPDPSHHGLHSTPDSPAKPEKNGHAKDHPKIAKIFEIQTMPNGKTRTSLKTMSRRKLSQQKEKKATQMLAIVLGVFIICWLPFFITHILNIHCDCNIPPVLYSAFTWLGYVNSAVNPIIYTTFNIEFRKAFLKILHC
Summary of the method: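 cAMP accumulation in DRD2-HEK293 cells measured by HTRF after 1 h detection; compounds added 10 min before NKH477 (200nM […]) forskolin-analogue stimulation, 30 min at room temperature, with Ro20-1724 present at 0.1 mM final.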

[15] = target: D(2) dopamine receptor (Homo sapiens) (UniProt P14416); experiment: Dopamine D2 receptor (DRD2) small molecule antagonists, cell-based qHTS assay (AID 1963595; active = well fitted inhibition curve with a large enough effect in the signal ratio in the repeat runs, with a control signal flat; the % refers to the signal ratio; note: potency is the fitted concentration of half-maximal effect)
Summary of the method: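 Stable D2 receptor HEK293 line, 24 h after seeding. Compound preincubated 10 min, then quinpirole (12 nM) with forskolin analogue NKH477 (200 nM), 30 min, room temperature. Detection by time-resolved FRET of cAMP.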

[16] = target: 5-hydroxytryptamine receptor 2A (Homo sapiens) (UniProt P28223); experiment: 5-hydroxytryptamine receptor 2A (HTR2A) small molecule antagonists, cell-based qHTS assay (AID 1963586); note: nearly all actives have a fitted effect of over 45% in size
Summary of the method: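 Antagonist-mode intracellular calcium assay: DOI (4 nM) added after 5 min compound pre-incubation at room temperature to dye-loaded HTR2A-CHO cells. Fluorescence followed for 3 min, sampled every second.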

[17] = cAMP Responsive Elements (CRE) small molecule agonists, cell-based qHTS assay (AID 1963590)
Summary of the method: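 CRE-bla HEK 293T cells, 2,000/well in DMEM with 10% dialyzed FBS and 25 mM HEPES, pre-incubated 18 h at 37 C, then exposed to compound 3 h at 37 C. Beta-lactamase reporter read with LiveBLAzer B/G FRET substrate after 2 h at room temperature.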

[18] = target: Beta-2 adrenergic receptor (Homo sapiens) (UniProt P07550); experiment: Adrenergic beta2 receptor (ADRB2) small molecule antagonists, cell-based qHTS assay (AID 1963592); note: series mostly up to about 92 µM; nearly all actives have a fitted effect of over 50% in size
Beta-2 adrenergic receptor (Homo sapiens), sequence (P07550 whole entry, looked up): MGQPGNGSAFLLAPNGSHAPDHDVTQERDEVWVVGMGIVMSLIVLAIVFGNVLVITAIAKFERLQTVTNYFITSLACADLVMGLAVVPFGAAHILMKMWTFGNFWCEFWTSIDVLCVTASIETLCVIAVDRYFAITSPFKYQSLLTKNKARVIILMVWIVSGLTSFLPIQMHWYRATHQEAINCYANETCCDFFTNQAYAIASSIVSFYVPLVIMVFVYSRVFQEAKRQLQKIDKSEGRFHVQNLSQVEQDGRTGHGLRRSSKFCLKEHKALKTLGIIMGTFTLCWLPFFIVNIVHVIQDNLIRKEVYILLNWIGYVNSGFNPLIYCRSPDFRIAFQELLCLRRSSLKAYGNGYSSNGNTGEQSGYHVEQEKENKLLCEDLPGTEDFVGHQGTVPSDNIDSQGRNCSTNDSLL
Summary of the method: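 Cells (CHO, stable ADRB2 overexpression) incubated 18-20hr at 37C; compounds added from DMSO; agonist mix (1nM isoproterenol, 100uM IBMX, 25uM Ro-20-1724) added; 0.5hr RT; d2-cAMP and anti-cAMP-cryptate added; 1hr RT; 665/615 nm read.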

[19] = target: Beta-2 adrenergic receptor (Homo sapiens) (UniProt P07550); experiment: Adrenergic beta2 receptor (ADRB2) small molecule agonists, cell-based qHTS assay (AID 1963593);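 note: CHO cells stably overexpressing human ADRB2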
Summary of the method: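 CHO cells stably over-expressing ADRB2 were plated overnight at 37C, then dosed with compounds plus a stimulation mix containing 100uM IBMX and 25uM Ro-20-1724 for 0.5hr at room temperature. cAMP was measured by HTRF competition, 1hr.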

[20] = Nuclear factor erythroid 2-related factor 2/antioxidant responsive element (Nrf2/ARE) small molecule agonists: qHTS cell viability counter screen in human keratinocytes (AID 1919968; active = well fitted curve in the direction sought with a large enough effect in the repeat runs; an effect the other way counts as inactive or inconclusive; note: nearly all actives have a fitted effect of over 55% in size)
Summary of the method: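 KeratinoSens HaCaT cells, 1,500/well, preincubated 5 h, then exposed to compounds in DMSO for 23 h at 37 C/5% CO2. Viability read as CellTiter-Fluor fluorescence after 1 h, in the same wells as the ARE-luciferase read.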

Measured: Potency

C=C[C@](C)(O)CC[C@@H]1[C@@]2(C)CCCC(C)(C)[C@@H]2CC[C@@]1(C)O
active: [6] 32.4 µM | [7] 45.8 µM | [8] 9.13 µM | [15] 43.3 µM
not listed: [16] | [17] | [18] | [19] | [20]
inactive: all other assays above

C=CC(=C)CCC=C(C)C
not listed: [20]
inactive: all other assays above

Cc1cc([N+](=O)[O-])ccc1N
not listed: [14] | [20]
inactive: all other assays above

CN(C/C=C/c1ccccc1)Cc1cccc2ccccc12
active: [15] 6.68 µM
not listed: [10] | [13] | [16] | [17] | [19] | [20]
inactive: all other assays above

O=C(/C=C/c1ccc([N+](=O)[O-])cc1)c1ccccc1
active: [7] 20.5 µM
not listed: [13] | [15] | [17] | [19] | [20]
inactive: all other assays above

CCC(C)c1cc(C(C)(C)C)c(O)c(C(C)(C)C)c1 (stereo not given)
not listed: [16] | [17] | [19] | [20]
inactive: all other assays above

C1=CC2C3C=CC(C3)C2C1 (stereo not given)
active: [10] 54 µM
inactive: [20] | [3] | [5] | [9] | [11] | [17] | [13] | [18]

Nc1ccc(O)c(N)c1
not listed: [14] | [15] | [18] | [19] | [20]
inactive: all other assays above

CC(C)CCCC(C)CC=O (stereo not given)
not listed: [1] | [2] | [3] | [4] | [10] | [12] | [15] | [19]
inactive: all other assays above

CCCCC/C(=C\c1ccccc1)CO
active: [10] 54.3 µM
not listed: [17] | [19] | [20]
inactive: all other assays above

COC(=O)NCCC[Si](OC)(OC)OC
active: [6] 20.4 µM
not listed: [19] | [20]
inactive: all other assays above

O=C(/C=C/c1ccc(O)c(O)c1)O[C@@H](C(=O)O)[C@@H](OC(=O)/C=C/c1ccc(O)c(O)c1)C(=O)O
not listed: [14] | [15] | [16] | [19] | [20]
inactive: all other assays above

O=C(Oc1ccccc1)c1ccc2ccccc2c1O
not listed: [10] | [14] | [20]
inactive: all other assays above
